Assay results from the supplement of paper PMC7156485.
± gives the standard deviation of the averaged measurements.

Key:
Conditions in all cases: concentration: 10 µM; 24 h
[1] = test system: HCC1569; assay: cell number relative to DMSO (% of DMSO); higher = more cells (less growth inhibition / toxicity)
In short: (§1)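 In 384-well plates holding 800 HCC1569 or TDF cells per well in RPMI with 10% FBS, compounds were tested at 10 µM for 24 h at 37 °C in triplicate. Fixation used 3.7% formaldehyde. Staining used a rabbit anti-H1.0 antibody with an AlexaFluor 647 secondary, plus DAPI. Each value, H1.0 nuclear intensity or cell number, is a median of replicates shown as percent of the plate control, and HCC1569 values were smoothed for positional effects.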

[2] = test system: TDF; assay: as above
In short: as §1

[3] = test system: TDF; assay: H1.0 immunofluorescence intensity relative to DMSO (% of DMSO); higher = stronger H1.0 induction, active = 120 or more
In short: as §1

[4] = test system: HCC1569; assay: H1.0 immunofluorescence intensity relative to DMSO (% of DMSO); higher = stronger H1.0 induction, active = 140 or more
In short: as §1
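Wherever H1.0 immunofluorescence intensity relative to DMSO is given: TDF is a line of transformed human dermal fibroblasts of mesenchymal origin.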
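Wherever cell number relative to DMSO is given: TDF denotes transformed human dermal fibroblasts of mesenchymal origin.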

| Structure (SMILES) | cell number [1] | cell number [2] | H1.0 immunofluorescence intensity [3] | H1.0 immunofluorescence intensity [4] |
| --- | --- | --- | --- | --- |
| CC1(COc2ccc(CC3SC(=O)NC3=O)cc2)CCCCC1 (stereo not given) [Ciglitizone] | 102 | 105 | 96.5 (inactive) | 90.5 (inactive) |
| CN1CCN2c3ccccc3Cc3ccccc3C2C1.Cl (stereo not given) [Mianserin.HCl] | 107 | 112 | 101 (inactive) | 96.2 (inactive) |
| N=c1ccn2c(n1)OC1C(O)C(CO)OC12 (stereo not given) [Cyclocytidine] | 76.4 | 51.7 | 103 (inactive) | 101 (inactive) |
| Cl.Nc1cc(Nc2ccc(S(N)(=O)=O)cc2)ncn1 | 100 | 93.3 | 98.4 (inactive) | 102 (inactive) |
| CCCCCC=CCC(O)C=Cc1cccc(CC(O)CCCCO)n1 (stereo not given) | 98.7 ± 2 | 108 ± 4.7 | 95.9 (inactive) | 113 (inactive) |
| Cc1cc(C(C)(C)C)c(O)c(C(C)(C)C)c1 | 99.4 | 105 | 90.4 (inactive) | 99 (inactive) |
| CCCCOc1ccc(-c2cncc(C(=O)NCc3cccnc3N3CCOCC3)c2)cc1Cl | 86.9 | 104 | 98.3 (inactive) | 150 (active) |
| CN(N=O)C(=O)NC1C(O)OC(CO)C(O)C1O (stereo not given) [Streptozocin] | 101 | 102 | 96.1 (inactive) | 87.6 (inactive) |
| O=C(Nc1cccc(Nc2ncc(Br)c(NCCc3cnc[nH]3)n2)c1)N1CCCC1 | 51.2 | 33.8 | 113 (inactive) | 109 (inactive) |
| O=C(O)CNC(=O)C(=O)O [2-(carboxymethylamino)-2-oxoacetic acid] | 103 | 92.4 | 93.7 (inactive) | 83.7 (inactive) |
